# aSyn 5UTR act = Activators via SNCA 5'UTR binding, MLPCN; actives 7.1% (n = 300,000); activity score, % (tested at 7.5 µM), hits read low; alpha-synuclein 5'UTR reporter, activators screen; in the data active means activity score below about -60%
# A number is an active result; 0 = inactive. Only a sample is shown.
SMILES,aSyn 5UTR act
CC1CCCN(c2ccc(C(=O)NCC3CCCO3)cn2)C1 (stereo not drawn),-88
Cc1cc(C)c2nc(NNC(=O)c3ccc(S(=O)(=O)N4CC(C)CC(C)C4)cc3)sc2c1 (stereo not drawn),0
Cc1cnc(C(=O)Nc2nnc(C3CC3)s2)cn1,-97
Cc1c(Cl)cccc1Nc1nc(N)nc(CSc2ncccn2)n1,-77
O=[N+]([O-])c1cc([N+](=O)[O-])c2c(=Nc3ccccc3)n(-c3ccccc3)n(O)c2c1,-77
Cc1ccc(NC(=O)c2cccc(OC(F)F)c2)c(OC(F)F)c1,-70.7
COc1ccccc1-c1c(C#N)c(N)nc2c1CCc1ccccc1-2,-196
CCn1ncc(C(=O)Nc2cccc(Cl)c2)c1C,-207.5
NS(=O)(=O)c1ccc2nc(NC(=O)c3ccc(Br)o3)sc2c1,-141
COc1ccc2c(Cl)c(C(=O)NC3CCS(=O)(=O)C3)sc2c1 (stereo not drawn),-79.9
c1ccn(-c2ccc(N3CCOCC3)cc2)c1,-125
NC(=S)Nc1cccc2cc3ccccc3cc12,-101
COc1cc2ccccc2cc1C(=O)Nc1ccc(Cl)cn1,-111
CCCOc1ccc(C(=O)NNC(=S)NC(C)=O)cc1,0
N/C(=N\OC(=O)COc1ccccc1)c1ccncc1,-82.3
O=C(N/N=C/c1cc2c3c(c1O)CCCN3CCC2)c1ccccc1O,0
CCCCOc1ccc(-c2cnc3ccccc3n2)cc1,0
O=C(NCCc1ccccc1)c1cc(-c2ccco2)on1,-321
COC(=O)CSc1nc2cc(C)ccc2cc1C#N,-189
Nc1nc(CSC(=S)N2CCOCC2)nc(Nc2ccccc2)n1,-131.3
O=C(Nc1ccccc1)C1=C[C@@H](c2ccc(Br)cc2)C[C@@H](OCCCCO)O1,-94.8
CCOC(=O)c1ccc(CSc2nnc(-c3ccncc3)n2N)cc1,-63
O=C(c1nn2c(C(F)(F)F)cc(-c3cccs3)nc2c1Br)N1CCCc2ccccc21,0
C=CCN1C=CC(=C/C=C(/C#N)C(=O)OCC)C=C1,-138
Cc1ccc(-n2c(C)csc2=N)cc1,-175
SMILES,aSyn 5UTR act
O=C(NC1CCCCCCC1)c1ccccc1O,-175
CC1(C)CC(NC(=O)COc2ccccc2Cl)CC(C)(C)N1,-66
Fc1ccc(-c2nc3ccccc3[nH]2)cc1,-96
CCC(=O)Nc1cc(C(=O)OCC(=O)c2ccccc2)ccc1C,-88
O=[N+]([O-])c1ccc2c(c1)nc1n2CCN(C2CCCCC2)C1,-127
Oc1ccc(-c2cnc3ccccc3n2)cc1,-72.3
Cc1cc(NC(=O)c2ccc(Br)c([N+](=O)[O-])c2)no1,-81
CC1Sc2n(c3ccccc3[n+]2C)N=C1c1ccccc1 (stereo not drawn),-63
Cn1c(-c2ccc3ccccc3n2)[n+](C)c2ccccc21,-65
O=C1/C(=C/N(C(=O)c2ccco2)c2ccc(Br)cc2)Sc2ccccc21,-241
O=C(Nc1nccs1)c1sc2ccccc2c1Cl,0
O=C(NC(=S)Nc1ccccn1)c1ccc([N+](=O)[O-])cc1,-119
CCOC(=O)C1CCCN(C(=O)c2cc(COc3ccc(C)nc3)on2)C1 (stereo not drawn),-86
Cc1ccc(-n2cnc3c(sc4nccc(N(C)C)c43)c2=O)cc1,-132.1
Cc1ccsc1/C=N/NC(=O)c1ccc([N+](=O)[O-])cc1,-88
CCSc1nnc(NC(=O)c2ccc3c(c2)OCO3)s1,-94
CCc1ccc(-c2csc(-c3c[nH]c4ccccc34)n2)cc1,-308
CCOc1ccc(N/C(N)=N/c2nc(CSc3nnc(C)s3)cc(=O)[nH]2)cc1,0
Cc1ccc(OCCSc2nc(N)cc(N)n2)cc1,-120.1
COc1ccc(-n2ncc3c(NCc4ccccn4)ncnc32)cc1,-128
C/C(=N\Nc1cccc(Cl)c1)c1ccncc1,-117
O=C(Nc1ccccc1F)c1ccc2nc(N3C(=O)CCC3=O)sc2c1,-117.2
O=C(Nc1nccs1)c1ccccc1N=Cc1ccccc1,-84
O=C(Nc1nnc(-c2ccccc2)s1)c1ccccc1O,-153.1
COCCCNC(=O)c1ccc2nc(Cc3ccc(OC)cc3)oc2c1,-94.5
SMILES,aSyn 5UTR act
Cc1cc(/C=C2/NC(=O)N(c3ccccc3)C2=O)c(C)n1C(C)C,-64
O=C(NNC(=S)Nc1ccc(Cl)cc1)c1cccs1,-124.7
CC(C)OCCCNc1ncnc2c1[nH]c1ccccc12,-178
Cc1ccc(-c2nc(C#N)c(NCc3ccco3)o2)cc1,-145
NC(=S)N/N=C/c1ccc(C23CC4CC(CC(C4)C2)C3)cc1,-309.8
O=C(NNC(=S)Nc1ccc(F)cc1)c1ccccc1OC(F)F,-62.7
CN(C)CCCNC(=O)c1ccc(-c2nc(-c3ccc(Cl)cc3)cs2)cc1,0
COc1ccc(C(=S)NC2CCCCC2)cc1,-80.4
Cc1ccccc1OCC(=O)Nc1sc2c(c1C#N)CCC2,-68
Cc1ccc(CSc2nnc(-c3ccco3)o2)cc1,-153.9
CC1=C(C)/C(=N\OS(=O)(=O)c2ccccc2)C=CC1=O,-80
COc1cc(OC)cc(C(=O)NC(=S)NNC(=O)c2cnccn2)c1,0
CCn1ncc(/C=C/C(=O)c2ccccc2)c1C,-70
CC(C)CCn1c(SCCc2ccccc2)nc2c1c(=O)[nH]c(=O)n2C,0
COc1ccccc1C(=O)Nc1ccc(NC(=O)c2ccco2)cn1,-80
O=C(N/N=C/c1ccncc1)c1ccccn1,-89.6
CCOC(=O)c1cccc(NC(=O)c2ccco2)c1,-76.8
O=C(O)c1ccc(Cn2nnc3sc4c(c3c2=O)CCCC4)cc1,-151
Cc1cc(OCc2cc(C(=O)N(C)C3CCOCC3)no2)cc(C)c1Cl,-128
COc1ccc2cc(-c3cc(C(=O)OCC(=O)Nc4c(C)n(C)n(-c5ccccc5)c4=O)c4ccccc4n3)ccc2c1,0
COc1ccc(CCC(=O)N2CCc3ccccc32)cc1,-90.5
CN1C2CCC1/C(=C\c1ccccc1)C(=O)/C2=C\c1ccccc1,-185
Cc1csc2nc(CNC(=O)c3ccco3)cn12,-67.7
Nc1nc2ccccc2n1/N=C/c1ccc(Br)cc1,-138.9
O=C(Nc1ccccn1)c1cc2cc([N+](=O)[O-])ccc2s1,-158
SMILES,aSyn 5UTR act
O=C(Nc1ccc(Br)cc1)C1Cc2ccccc2O/C1=N\O (stereo not drawn),-158.1
C=CCNC(=O)c1c(Cl)cnn1-c1ccc(C)cc1,-95
c1ccc(OCc2nc3ccccc3s2)cc1,-123
O=C(NC(=S)Nc1ccccn1)c1ccccc1,-133
CCN1C(=O)/C(=C/N2CCc3ccccc32)SC1=S,-190
COc1cccc(C(=O)NCc2ccc(-c3nc4ccccc4s3)cc2)c1,-109
c1ccc(CSc2nnc(-c3ccco3)o2)cc1,-96.6
CCCOC(=O)c1ccc(NC(=O)c2cnccn2)cc1,-104.0
O=C(OCc1nnc(-c2ccc(Cl)cc2)o1)C12CC3CC(CC(O)(C3)C1)C2,-204.6
N#Cc1ccccc1OCC(=O)Nc1ccc2c(c1)OCCCO2,-160
C=CCSc1n[nH]c(-c2ccc(OCCC)cc2)n1,-164.3
C/C(=N/OCC(=O)Nc1ccccc1)c1cccs1,-131
Cc1nc(-c2ccc(NC(=O)CC(C)C)cc2)cs1,-143.3
O=C(c1cc(-c2ccc(Cl)cc2Cl)on1)N1CCOCC1,0
CCOc1ccc(-c2noc(CCC(=O)O)n2)cc1,0
Cc1ccc(C(=O)Nc2ccc(C(=O)/C=C/c3cccs3)cc2)cc1,-201
COc1ccccc1-c1nnc(SCc2nc3ccccc3s2)n1C,-109.3
COc1cccc(NC(=O)Nc2ccc(C)c(Cl)c2)c1,-156.6
O=C(Nc1cnn(Cc2ccc(F)cc2)c1)c1noc2c1CCCC2,-105
c1ccc(-n2ncc3c(NC4CCCCCC4)ncnc32)cc1,-96.8
COC(=O)c1sc(NC(=S)NC(=O)c2ccccc2C)nc1C,-93
